From the supplement of paper PMC10037445 come the findings set out here.

Molecules are shown by their SMILES. The full ranking holds about 2,900 compounds; the median of “NF-kB SEAP reporter activity, fold change vs agonist alone” is about 0.99, and the highest 2% start at about 2.6. The entries come from a sample that favours the highest values as a whole.

Assay [1] deals with RAW-Dual. Briefly: NF-kB SEAP reporter activity, fold change vs agonist alone; higher = enhanced NF-kB activity. A digest of the protocol:
(§1)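 Cytotoxic wells were those whose IncuCyte confluency was below 70% of agonist controls in both mask sets. The cells were RAW-Dual macrophages at 50,000 cells/well in DMEM on 384-well plates, dosed with 50 nL of library stock by pin tool, stimulated with a PRR agonist 1 h later, and kept at 37 °C, 5% CO2 for 20 hours. IRF and NF-κB reporter activity, as fold change over agonist-alone wells, came from supernatant read by QuantiLuc luminescence and QuantiBlue absorbance, respectively.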

The subject of assay [2] is RAW-Dual. Briefly: NF-kB SEAP reporter activity, fold change vs agonist alone; cytotoxicity flag (confluency mask): not cytotoxic; higher = enhanced NF-kB activity. A digest of the protocol: as §1
For assay [3], the system named is RAW-Dual. Briefly: NF-kB SEAP reporter activity, fold change vs agonist alone; cytotoxicity flag (confluency mask): cytotoxic (confluency <70% of control); higher = enhanced NF-kB activity. A digest of the protocol:
as §1

[4] abbreviates: library stock concentration (final ~1000-fold dilution): 10 mM, cytotoxicity flag (confluency mask): not cytotoxic, agonist: Imiquimod (TLR7) […].
Setting [5] is: library stock concentration (final ~1000-fold dilution): 10 mM, cytotoxicity flag (confluency mask): not cytotoxic, agonist: MPLA (TLR4) […].
[6] abbreviates: agonist: ODN 1826 (TLR9) 0.5 ug/mL.
[7] abbreviates: agonist: Pam2CSK4 (TLR2/6) 0.1 ug/mL.
[8] abbreviates: agonist: Pam3CSK4 (TLR2/1) 0.1 ug/mL.
[9] abbreviates: library stock concentration (final ~1000-fold dilution): 10 mM, cytotoxicity flag (confluency mask): cytotoxic (confluency <70% of control), agonist: Imiquimod (TLR7) […].
[10] abbreviates: library stock concentration (final ~1000-fold dilution): 10 mM, cytotoxicity flag (confluency mask): cytotoxic (confluency <70% of control), agonist: MPLA (TLR4) […].

With `COc1cc(C(=O)O)ccc1O`, the “NF-kB SEAP reporter activity” value with RAW-Dual [1] (setting [4]) is 0.937; with RAW-Dual [1] (setting [5]) it was 1.02.
As to `COc1cc(C(=O)O)ccc1O` (library stock concentration (final ~1000-fold dilution): 10 mM), the “NF-kB SEAP reporter activity” value in the assay with RAW-Dual [2] (agonist: LPS (TLR4) 0.1 ug/mL) is 1.06; with RAW-Dual [2] (setting [6]), 1.12; in the assay on RAW-Dual [2] (setting [7]) it was 1.14; in the assay on RAW-Dual [2] (setting [8]), 1.16.
Regarding `CCCCOc1nc(N)c2c(n1)N(Cc1cccc(CN3CCCC3)c1)CC(=O)N2`, the “NF-kB SEAP reporter activity” value stood at 1.26 in the assay on RAW-Dual [1] (library stock concentration (final ~1000-fold dilution): 1 mM, cytotoxicity flag (confluency mask): not cytotoxic, agonist: Imiquimod (TLR7) […]) and 1.91 in the assay with RAW-Dual [1] (library stock concentration (final ~1000-fold dilution): 1 mM, cytotoxicity flag (confluency mask): not cytotoxic, agonist: MPLA (TLR4) […]).
Take `COCCOc1nc(N)c2[nH]c(=O)n(Cc3ccc(C(=O)O)cc3)c2n1`: the figures for the “NF-kB SEAP reporter activity” value in the assay with RAW-Dual [1] (setting [4]) and in the assay with RAW-Dual [1] (setting [5]) were 1.8 and 2.54, respectively.
Take `CCCCOc1nc(N)c2c(n1)N(Cc1cccc(CN3CCCC3)c1)CC(=O)N2` (library stock concentration (final ~1000-fold dilution): 1 mM): the “NF-kB SEAP reporter activity” value is 2.53 in the assay with RAW-Dual [2] (agonist: LPS (TLR4) 0.1 ug/mL), 1.13 in the assay with RAW-Dual [2] (setting [6]), 1.17 with RAW-Dual [2] (setting [7]) and 1.25 in the assay with RAW-Dual [2] (setting [8]).
With `COCCOc1nc(N)c2[nH]c(=O)n(Cc3ccc(C(=O)O)cc3)c2n1` (library stock concentration (final ~1000-fold dilution): 10 mM), the “NF-kB SEAP reporter activity” value in the assay with RAW-Dual [2] (agonist: LPS (TLR4) 0.1 ug/mL) is 7.55; with RAW-Dual [2] (setting [6]) it was 2.13; in the assay with RAW-Dual [2] (setting [7]), 1.46; in the assay on RAW-Dual [2] (setting [8]), 2.77.
Consider `Cc1cn(C2CC(O)C(CO)O2)c(=O)[nH]c1=O` (configuration not stated), for which the “NF-kB SEAP reporter activity” value stood at 0.952 with RAW-Dual [1] (setting [4]) and 1.03 in the assay with RAW-Dual [1] (setting [5]).
Take `Cc1cn(C2CC(O)C(CO)O2)c(=O)[nH]c1=O` (configuration not stated) (library stock concentration (final ~1000-fold dilution): 10 mM): the “NF-kB SEAP reporter activity” value with RAW-Dual [2] (agonist: LPS (TLR4) 0.1 ug/mL) was 1.16; with RAW-Dual [2] (setting [6]), 1.03; in the assay with RAW-Dual [2] (setting [7]) it was 1.12; in the assay with RAW-Dual [2] (setting [8]), 1.11.
For the compound `CC1(COc2ccc3c(c2)ncn3-c2ccc3cccc(N4CCC(N)CC4)c3n2)COC1` (library stock concentration (final ~1000-fold dilution): 10 mM), the “NF-kB SEAP reporter activity” value amounted to 0.769 in the assay on RAW-Dual [3] (agonist: LPS (TLR4) 0.1 ug/mL), 1.59 with RAW-Dual [3] (setting [6]), 1.81 with RAW-Dual [3] (setting [7]) and 1.6 in the assay on RAW-Dual [3] (setting [8]).
For `CC1(COc2ccc3c(c2)ncn3-c2ccc3cccc(N4CCC(N)CC4)c3n2)COC1`, the “NF-kB SEAP reporter activity” value with RAW-Dual [1] (setting [9]) was found to be 2.9; in the assay on RAW-Dual [1] (setting [10]), 1.43.
`COCCOc1ccc2c(c1)ncn2-c1ccc2cccc(N3CCC(N)CC3)c2n1`: the “NF-kB SEAP reporter activity” value in the assay with RAW-Dual [1] (setting [9]) turned out to be 2.77; in the assay on RAW-Dual [1] (setting [10]) it was 0.871.
On to `COCCOc1ccc2c(c1)ncn2-c1ccc2cccc(N3CCC(N)CC3)c2n1` (library stock concentration (final ~1000-fold dilution): 10 mM), for which the “NF-kB SEAP reporter activity” value in the assay on RAW-Dual [3] (agonist: LPS (TLR4) 0.1 ug/mL) is 0.593; in the assay with RAW-Dual [3] (setting [6]), 0.758; in the assay with RAW-Dual [3] (setting [7]), 0.862; with RAW-Dual [3] (setting [8]), 1.32.
Take `OCc1ccccc1OC1OC(CO)C(O)C(O)C1O` (configuration not stated) (library stock concentration (final ~1000-fold dilution): 10 mM): the “NF-kB SEAP reporter activity” value worked out at 0.986 in the assay on RAW-Dual [2] (agonist: LPS (TLR4) 0.1 ug/mL), 1.08 in the assay with RAW-Dual [2] (setting [6]), 1.11 with RAW-Dual [2] (setting [7]) and 1.19 with RAW-Dual [2] (setting [8]).
With `OCc1ccccc1OC1OC(CO)C(O)C(O)C1O` (configuration not stated), the “NF-kB SEAP reporter activity” value in the assay on RAW-Dual [1] (setting [4]) came to 0.917; with RAW-Dual [1] (setting [5]) it was 1.04.
As for `COc1cccc(-c2c(C)n(Cc3c(F)cccc3C(F)(F)F)c(=O)n(CC(NCCCC(=O)O)c3ccccc3)c2=O)c1F` (configuration not stated) (library stock concentration (final ~1000-fold dilution): 10 mM), the “NF-kB SEAP reporter activity” value was 1.32 with RAW-Dual [2] (agonist: LPS (TLR4) 0.1 ug/mL), 1.06 with RAW-Dual [2] (setting [6]), 0.866 with RAW-Dual [2] (setting [7]) and 0.768 in the assay on RAW-Dual [2] (setting [8]).
Regarding `COc1cccc(-c2c(C)n(Cc3c(F)cccc3C(F)(F)F)c(=O)n(CC(NCCCC(=O)O)c3ccccc3)c2=O)c1F` (configuration not stated), the “NF-kB SEAP reporter activity” value with RAW-Dual [1] (setting [5]) is 1.03.
